Drawing on PubChem BioAssay AID504848 (National Center for Advancing Translational Sciences (NCATS), 2011), this text covers Potency for 92 compounds.

About 1,400 (61%) of roughly 2,300 compounds were called active. Another 29% or so got no clear call; they are omitted. Calls follow the shape of the dose curve; as a rule, active = well fitted inhibition curve with a large enough effect; inconclusive = small, poorly fitted or top-dose-only effect, or effect the other way; inactive = no such curve, though single readings can be large or run the other way. So high a share suggests a set chosen from earlier hits. The list shows a part of the results.
Potency is read from the fitted curve at half-maximal effect.

The experiment can be described thus: Confirmation screen for delayed death inhibitors of the malarial parasite plastid, 96 hour incubation. Also: nearly all actives have a fitted effect of over 60% in size. The following applies: P. falciparum luciferase growth in erythrocytes; series mostly up to 28.7 µM. Put shortly: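 Two-generation (96 h, 37 C) exposure of P. falciparum carrying an integrated firefly luciferase reporter in erythrocytes, 0.1% parasitemia and 2% hematocrit final, Albumax-supplemented RPMI. Luminescence decrease measures growth inhibition.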
In the case of `COc1cc2c(cc1NC(=O)c1ccc(C(C)(C)C)cc1)CCCC2`, the Potency was 12.6 µM (active).

As to `N#Cc1ncc(-c2ccc3c(c2)OCCOCCOCCOCCOCCO3)nc1C#N`, the Potency was 12.6 µM (active).

With `CN1c2ccccc2-c2nc3ccccc3n2C1c1cccs1` (configuration not stated), the Potency was 4.47 µM (active).

Consider `Cc1ccc(S(=O)(=O)Nc2cccc3cccnc23)cc1`, for which the Potency is 5.62 µM (active).

Regarding `Cc1ccc2c(CN(C)Cc3cccc(F)c3)cc(=O)oc2c1C`, the Potency was 12.6 µM (active).

For `COc1cc(NCc2ccc3nc(N)nc(N)c3c2C)cc(OC)c1OC`, the Potency is 0.199 µM (active).

In the case of `COc1ccc(Cl)cc1C(=O)Nc1ccncc1`, the Potency was 12.6 µM (active).

In the case of `CCOC(=O)C1CCN(c2c(NCc3ccc(C(=O)NCCC(C)C)cc3)c(=O)c2=O)CC1`, the Potency was 1.12 µM (active).

For the compound `COc1cc2c(cc1OC)CN(C(=O)c1cccc(S(=O)(=O)N3CCc4ccccc43)c1)CC2`, the Potency is 11.2 µM (active).

With `CCCN1CCN(C(=O)C2CCN(S(=O)(=O)c3ccc4c(c3)NC(=O)C(C)S4)CC2)CC1` (configuration not stated), the Potency is 7.08 µM (active).

As for `NC(=O)COc1ccc(C(=O)/C=C2/C(=O)Nc3ccccc32)cc1`, the Potency entry was “inactive”.

On to `COc1cc(OC)c2c(-c3cccc(-c4cccc(N)c4)c3)cc(=O)oc2c1`, for which the Potency was 10 µM (active).

For `CCOC(=O)CSc1nnc(CNc2nc(-c3ccccc3)cs2)n1C`, the Potency was 10 µM (active).

With `O=C(CCl)Nc1ccc(Sc2ccc(NC(=O)CCl)cc2)cc1`, the Potency was 2.51 µM (active).

For the compound `Nc1ccccc1C#CC(=O)c1ccccc1`, the Potency is 14.1 µM (active).

In the case of `CCOc1ccc(C2C3=C(Nc4nc(N)[nH]c(=O)c42)c2ccccc2C3=O)cc1` (configuration not stated), the Potency was 10 µM (active).

Consider `O=C(Nc1ccc(N2CCN(C(=O)c3ccccc3)CC2)cc1)c1ccc([N+](=O)[O-])o1`, for which the Potency is 3.16 µM (active).

With `CC(=O)O[C@@]12CO[C@@H]1C[C@H](O)[C@@]1(C)C(=O)[C@H](O)C3=C(C)[C@@H](OC(=O)C(O)[C@@H](NC(=O)OC(C)(C)C)c4ccccc4)C[C@@](O)([C@@H](OC(=O)c4ccccc4)[C@H]21)C3(C)C` (some centres not stated), the Potency is 0.141 µM (active).

In the case of `O=C(/C=C/c1ccccc1)c1ccc(NC2=NCCCS2)cc1`, the Potency was 14.1 µM (active).

For the compound `Cc1nn(C)c(C)c1C(C)NC(=O)c1ccc(OC2CCN(Cc3ccccn3)CC2)cc1` (configuration not stated), the Potency entry was “inactive”.

In the case of `Cc1cc(Br)ccc1NC(=O)CNC(=O)Cn1ncc(Cl)c(Cl)c1=O`, the Potency is 11.2 µM (active).

For the compound `CCOc1ccccc1Nc1nnc(SC(C)C(=O)Nc2nc(-c3ccccc3)cs2)s1` (configuration not stated), the Potency was 15.8 µM (active).

For `S=c1[nH]nc(-c2cc(-c3ccccc3)n[nH]2)n1/N=C/C(Br)=C/c1ccccc1`, the Potency is 3.98 µM (active).

With `CCOC(=O)C1CCN(c2cc3c(cc2NC(=O)c2ccccc2Cl)n(C)c(=O)n3C)CC1`, the Potency is 7.94 µM (active).

Consider `COc1ccc2[nH]cc(C(=O)CCl)c2c1`, for which the Potency is 12.6 µM (active).

For `COc1cccc(CN(C)CC2CCCN(CCc3ccc(Cl)cc3)C2)c1OC` (configuration not stated), the Potency is 2.82 µM (active).

With `Cc1ccc(S(=O)(=O)N2CCC(C(=O)Nc3ccc(S(=O)(=O)N4CCCC4)cc3)CC2)cc1C`, the Potency is 7.08 µM (active).

Regarding `COc1ccc(C(=O)/C=C/c2cccnc2)c(OC)c1`, the Potency is 3.55 µM (active).

For `CC(C)(C(=O)N[C@H](CO)c1ccccc1)C(=O)N[C@H](CO)c1ccccc1`, the Potency entry is “inactive”.

As to `CC1C/C(=C/c2ccncc2)C(=O)/C(=C/c2ccncc2)C1` (configuration not stated), the Potency is 3.55 µM (active).

Consider `Cc1cc(Cl)cc(C)c1OCCn1ccnc1`, for which the Potency is 11.2 µM (active).

For `CN(C)S(=O)(=O)c1ccc(Cl)c(NC(=O)CN2C(=O)NC(C)(C3CC3)C2=O)c1` (configuration not stated), the Potency is 12.6 µM (active).

For the compound `CCOC(=O)CSc1nc2sc3c(c2c(=O)n1C1CCCCC1)CCN(C)C3`, the Potency was 2 µM (active).

`CN(C)c1ccc(CN(C(=O)c2ccccc2Br)C2CCS(=O)(=O)C2)cc1` (configuration not stated): the Potency was 14.1 µM (active).

For `CCC(=O)Nc1cccc(C(=O)/C=C/c2ccccc2)c1`, the Potency was 12.6 µM (active).

Turning to `CCOC(=O)Cn1nnnc1C(CC)N(Cc1cccs1)Cc1cc2ccc(OC)cc2[nH]c1=O` (configuration not stated), the Potency is 12.6 µM (active).

In the case of `CN(C)S(=O)(=O)c1cc(NC(=O)c2cc(=O)c3ccccc3o2)ccc1Cl`, the Potency was 5.01 µM (active).

As to `CCn1c(=O)cc(C(=O)OC)sc1=Nc1ccc(F)c(F)c1`, the Potency entry is “inactive”.

As for `COc1cccc(/C=N/N2CCN(C3c4ccccc4-c4ccccc43)CC2)c1O`, the Potency was 14.1 µM (active).

For the compound `COc1cc(OC)c(OC)cc1CN1CCN(C(=O)c2cccc3ccccc23)CC1`, the Potency was 10 µM (active).

Take `Cc1ccc(S(=O)(=O)N(CC(=O)NCc2ccco2)c2ccccc2C)cc1`: the Potency was 11.2 µM (active).

For the compound `CC(C)(C)c1cc(NC(=O)CCl)n(-c2ccccc2)n1`, the Potency is 8.91 µM (active).

On to `CC1CCN(C(=O)C2CCCN(c3ncnc4c3nc3n4CCCCC3)C2)CC1` (configuration not stated), for which the Potency is 11.2 µM (active).

For the compound `CCCN1CCc2c(sc3nc(SCC)n(-c4ccccc4)c(=O)c23)C1`, the Potency was 0.631 µM (active).

Regarding `CCC1CN(C(=O)N2CCC(C(=O)NCc3cccc(OC)c3OC)CC2)c2cc(C)ccc2O1` (configuration not stated), the Potency was 11.2 µM (active).

Consider `COc1ccc(N2C(=O)C3C(C2=O)C(C(=O)c2ccc(Cl)cc2)N2CCCC32)cc1` (configuration not stated), for which the Potency result is “inactive”.

For `CN(C)c1ccc(S(=O)(=O)N2CCCCC2)cc1NC(=O)C1=NN(c2ccccc2)C(=O)CC1`, the Potency is 3.55 µM (active).

For `O=C1C(=O)c2ccccc2C(O)=C1C1CCC(c2ccc(Cl)cc2)CC1` (configuration not stated), the Potency was 0.0158 µM (active).

On to `Cc1nn(CCCC(=O)NCc2ccco2)c(=O)c2nn(-c3ccccc3)c(C)c12`, for which the Potency was 11.2 µM (active).

As to `CC(C)CC1c2[nH]c3ccccc3c2CCN1CCCn1cccn1` (configuration not stated), the Potency was 8.91 µM (active).

Regarding `COc1cc(C(=O)Nc2ccc(S(=O)(=O)Nc3cc(C)on3)cc2)cc(OC)c1OC`, the Potency entry was “inactive”.

`Cc1c(O)ccc(C(=O)CN2CCN(Cc3ccc4c(c3)OCO4)CC2)c1O`: the Potency is 5.01 µM (active).

Take `CCOC(=O)c1c(C)c(-c2ccccc2)n(CC(=O)NCCCN(CC)CC)c1C`: the Potency is 11.2 µM (active).

Regarding `Cc1cccc(-n2ccc(=O)c(C(=O)Nc3ccc(S(=O)(=O)N4CCOCC4)cc3)n2)c1`, the Potency was 5.01 µM (active).

Take `Cc1ccc(S(=O)(=O)Nc2cc(=O)[nH]c(SCc3ccc(Cl)cc3)n2)cc1`: the Potency is 11.2 µM (active).

Regarding `O=C(NCc1cccnc1)/C(=C\c1ccc(-c2cccc(Cl)c2)o1)S(=O)(=O)c1ccccc1`, the Potency is 7.94 µM (active).

For the compound `COC(=O)c1c(-n2c(C)cc(C=O)c2C)sc2c1CCCC2`, the Potency is 12.6 µM (active).

`CC(C)N(c1ccccc1)c1ccc(NC(=O)CCl)cc1`: the Potency was 2.51 µM (active).

As to `O=C(CSc1nc2cc([N+](=O)[O-])ccc2n1-c1ccccc1)NCc1ccc2c(c1)OCO2`, the Potency is 11.2 µM (active).

For `CCCCCn1c(=O)c2ccccc2n2c(CCl)nnc12`, the Potency is 6.31 µM (active).

As to `O=C(Nc1ccc(C2=NCCN2)cc1)c1ccc(C(=O)Nc2ccc(C3=NCCN3)cc2)c(Cl)c1`, the Potency is 0.0708 µM (active).

Turning to `COc1ccccc1-c1cc(C(=O)N/N=C/c2ccc(C)o2)c2ccccc2n1`, the Potency entry is “inactive”.

In the case of `O=S(=O)(NCC(O)c1ccccc1)c1cc(Cl)sc1Cl` (configuration not stated), the Potency entry was “inactive”.

Turning to `CC(C)(C)c1nc(SCC(=O)Nc2ccc(N3CCOCC3)cc2)c2ccccc2n1`, the Potency was 8.91 µM (active).

Turning to `O=C(Nc1nc(-c2ccccn2)cs1)C1COc2ccccc2O1` (configuration not stated), the Potency is 6.31 µM (active).

With `CCOC(=O)Nc1ccc2c(CNC(C)c3ccccc3OC)cc(=O)oc2c1` (configuration not stated), the Potency is 12.6 µM (active).

For `CCC(=O)Nc1ccc(C(=O)Cn2ncc(Cl)c(Cl)c2=O)cc1`, the Potency was 15.8 µM (active).

For `CCOc1ccc(/C=N/OCC(=O)Nc2ccc(OCc3ccccc3)cc2)cc1OC`, the Potency was 3.55 µM (active).

Consider `Cc1ccccc1OCC(=O)NCCC1=CCCCC1`, for which the Potency entry was “inactive”.

Turning to `CCN(CC)S(=O)(=O)c1cc(NC(=O)C(C)OC(=O)c2[nH]c(C)c(C(C)=O)c2C)ccc1C` (configuration not stated), the Potency is 1.78 µM (active).

Take `Cc1cccc(CN2C(=O)c3ccccc3S(=O)(=O)c3ccc(C(=O)NCCCN4CCCC4)cc32)c1`: the Potency was 1.58 µM (active).

As for `CCCn1c(=NC(=O)CCS(=O)(=O)c2ccccc2)sc2cc(S(N)(=O)=O)ccc21`, the Potency was 12.6 µM (active).

Consider `CC[C@@H]1CC=C[C@H]2[C@H]1C(=O)N(Cc1ccccc1)[C@H]2c1ccoc1`, for which the Potency was 7.08 µM (active).

Take `COc1ccc(C2CC(=O)C3=C(C2)Nc2ccccc2NC3c2coc3ccccc3c2=O)cc1OC` (configuration not stated): the Potency is 1.12 µM (active).

In the case of `O=C(NCCCn1ccnc1)C(=O)NCC1OCCN1S(=O)(=O)c1ccc(F)cc1` (configuration not stated), the Potency result is “inactive”.

For the compound `CC1(C)Cc2c(ccc3ccccc23)C(c2cc3ccccc3oc2=O)=N1`, the Potency is 4.47 µM (active).

In the case of `Cc1[nH]c(=O)c(C(=O)/C=C/c2ccccc2)c2c1CCCC2`, the Potency was 4.47 µM (active).

In the case of `OC1C2(Cc3ccccc3)CN3CCN(C2)CC1(Cc1ccccc1)C3` (configuration not stated), the Potency was 2 µM (active).

Consider `COc1cccc(CNC(=O)c2cc3oc4ccccc4c3n2C)c1OC`, for which the Potency entry is “inactive”.

Consider `Cc1cccc(Oc2nc3ccccn3c(=O)c2/C=C(\C#N)C(=O)NC2CCS(=O)(=O)C2)c1C` (configuration not stated), for which the Potency was 12.6 µM (active).

For the compound `COc1ccc(-c2cc(-c3ccccc3)nc(SC(C)C(=O)O)c2C#N)cc1` (configuration not stated), the Potency is 10 µM (active).

Turning to `C#CCn1c(S(=O)(=O)Cc2ccc(C)cc2)nc(-c2ccccc2)c1-c1ccccc1`, the Potency is 12.6 µM (active).

As to `CCc1nn(CCCC(=O)NCc2ccccc2C)c(=O)c2cc3occc3n12`, the Potency is 7.08 µM (active).

Regarding `CN1CCN(c2ccccc2NC(=O)c2cccc(OCc3ccccc3)c2)CC1`, the Potency was 1.78 µM (active).

On to `CCCCc1nc2cc(C(=O)N3CCN(c4nc(C)cnc4C)CC3)ccc2o1`, for which the Potency was 10 µM (active).

For `COc1ccc2[nH]c3c(NCCC4=CCCCC4)ncnc3c2c1`, the Potency was 5.62 µM (active).

As for `COc1ccc(Cl)cc1NC(=O)C1Cc2cc(S(=O)(=O)N3CCCC3)ccc2N1C(C)=O` (configuration not stated), the Potency is 11.2 µM (active).

For the compound `Cc1ccc(CS(=O)(=O)Cc2ccc(C(=O)NC3CCCC3)o2)cc1`, the Potency is 10 µM (active).

For the compound `COC1C(OC(=O)/C=C/C=C/C=C/C=C/C(=O)O)CCC2(CO2)C1C1(C)OC1CC=C(C)C` (configuration not stated), the Potency is 0.0501 µM (active).

Consider `O=C(Nc1ccc(N2CCCCC2)c(Cl)c1)c1cccnc1`, for which the Potency is 12.6 µM (active).

Take `COc1ccccc1-n1c(=S)[nH]c2c(sc(=S)n2-c2ccc(C)cc2C)c1=O`: the Potency is 3.16 µM (active).

`Cc1ccc(C)c(C(=O)CN2C3=NCCCN3c3ccccc32)c1`: the Potency was 5.62 µM (active).
